# CYP2C9 inhib = inhibitors of human CYP2C9; CYP2C9 Supersomes, luciferin-H conversion, luminescence; P11712; hit rate 20% among 96,000; inhibition, % at 5 µM;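 active means blocking of liver enzyme CYP2C9 beyond about 50% at 5 µM, limit read from the data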
# PLAP act = human PLAP activation | AID 696 | purified PLAP enzyme, luminescent substrate read-out; hits give high values | P05187 | hit rate 1.2% among 96,000 | activation fold at 20 µM; in the data active means activation fold above about 2
# CYP2C19 inh = blocks human cytochrome P450 2C19. P33261. CYP2C19 Supersomes, luciferin-H EGE luminescence, 30 min. inhibition, % at 5 µM. hit rate 21% among 96,000;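 active means CYP2C19 inhibition above a set limit at 5 µM in the primary screen, cut at about 50% in these data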;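 further: plate controls were negative control wells for no effect and 2.5 mM tranylcypromine positive control for full effect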
# Target sequence (P33261 whole entry, looked up): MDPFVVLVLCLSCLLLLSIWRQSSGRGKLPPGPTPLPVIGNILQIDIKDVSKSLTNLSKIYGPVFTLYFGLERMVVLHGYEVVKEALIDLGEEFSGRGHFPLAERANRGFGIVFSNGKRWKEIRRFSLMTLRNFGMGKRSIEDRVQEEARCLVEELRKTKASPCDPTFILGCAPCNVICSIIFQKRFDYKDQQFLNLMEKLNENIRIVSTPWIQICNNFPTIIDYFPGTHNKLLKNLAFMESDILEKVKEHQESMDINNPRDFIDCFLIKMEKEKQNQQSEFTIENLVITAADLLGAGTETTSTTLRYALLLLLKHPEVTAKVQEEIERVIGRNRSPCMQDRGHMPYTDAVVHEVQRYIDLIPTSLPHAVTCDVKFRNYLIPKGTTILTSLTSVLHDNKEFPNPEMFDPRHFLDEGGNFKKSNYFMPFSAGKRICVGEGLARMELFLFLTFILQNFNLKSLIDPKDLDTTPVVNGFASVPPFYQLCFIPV
# CYP2C19 act = cytochrome P450 2C19 (human) activation | P33261 | recombinant CYP2C19, luciferin-H EGE luminescence; hits give high values; 0 = fully inhibited enzyme, 1 = untreated enzyme | activation factor at 5 µM | 96,000 tested, under 10 active | AID 1025;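 active means activation factor of at least 2 at 5 µM in the primary screen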;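 further: 0 = wells with 2.5 mM tranylcypromine and 1 = vehicle-only wells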
# CYP2C9 activ = activators of human CYP2C9; hit rate 1.4% among 96,000; P11712; AID 1024; recombinant CYP2C9, luciferin-H conversion, luminescence; hits give high values; factor 1 = untreated enzyme, 0 = blocked; activation factor at 5 µM;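 active means activation factor of 2 or more for CYP2C9 at a 5 µM dose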;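 further: 0 = sulfaphenazole-blocked wells and 1 = vehicle-only wells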
# Numbers without * were called inactive. Only some compounds are listed: those with a hit (about 31% of all), similar ones and a draw of the others.
SMILES,CYP2C9 inhib,PLAP act,CYP2C19 inh,CYP2C19 act,CYP2C9 activ
C=CCn1c(=O)/c(=C/c2cc(OC)c(OC)c(OC)c2)s/c1=C(/C#N)c1nc2ccccc2n1C,3,1.4,10,0.9,1
Nc1nc(CSc2nc3ccccc3s2)nc(N2CCCCC2)n1,24,1.2,25,0.7,0.8
Cn1c(=O)c2cc(S(=O)(=O)NCCC(=O)NCCc3ccc(Cl)cc3)ccc2n(C)c1=O,-23,1.2,11,0.9,1.2
Cc1nc2ccc(S(=O)(=O)NCC(=O)N3CCC(C)CC3)cc2s1,14,0.9,50*,0.5,0.9
Cc1c(NC(=O)CSc2nc3ccccc3[nH]2)c(=O)n(-c2ccccc2)n1C,6,2.2*,7,0.9,0.9
Cc1cccc(NC(=O)NCCN2C(=O)C3C4C=CC(C4)C3C2=O)c1 (stereo unspecified),6,1.1,80*,0.2,0.9
CC(C)COC(=O)C1C2C=CC3(CN(C4CCCC4)C(=O)C13)O2 (stereo unspecified),4,1,-4,1,1
O=C(CSc1n[nH]c(-c2ccncc2)n1)c1ccccc1,96*,0.9,90*,0.1,0
N#Cc1c(-c2cccs2)cc(C2CC2)nc1SCC(N)=O,13,1,59*,0.4,0.9
CSc1nc2ccc(S(=O)(=O)N3CCCC3)cc2s1,53*,0.7,99*,0,0.5
c1ccc2c(c1)nc1n2C2(N3CCOCC3)CCCC2C1N1CCOCC1 (stereo unspecified),99*,1.5,13,0.9,0
O=C(C1CCCN1S(=O)(=O)c1cccc2cccnc12)N1CCc2ccccc2C1 (stereo unspecified),15,1,20,0.8,0.8
CCOc1ccc(OCc2cccc(C(=O)O)c2)cc1,99*,1.1,100*,0,0
COc1cccc(CNC(=O)C2CCN(S(=O)(=O)c3c(C)nn(C)c3C)CC2)c1,-28,1.6,4,1,1.3
CC(=O)Nc1ccc(N2S(=O)(=O)c3ccccc3S2(=O)=O)cc1,-133,0.9,11,0.9,2.3*
N#Cc1ccccc1OCC(=O)OCC(=O)c1ccc2c(c1)NC(=O)CO2,59*,0.9,67*,0.3,0.4
CCN(CC)C(=S)SCC(=O)Nc1ccc(F)cc1,8,1,37,0.6,0.9
COC(=O)c1sc2ccccc2c1-n1cccc1C(=O)C(=O)Nc1ccc(Cl)cc1,99*,0.9,23,0.8,0
N#Cc1ccc(COC(=O)c2ccc3c(=O)[nH]c(CN4CCOCC4)nc3c2)cc1,0,1,-14,1.1,1
CC(NC(=O)Cn1c(=O)oc2cc(S(=O)(=O)N3CCCC3)ccc21)c1ccccc1 (stereo unspecified),90*,0.9,5,0.9,0.1
COc1ccc(NC(=O)C(CCSC)N2C(=O)c3ccccc3C2=O)cc1 (stereo unspecified),-18,0.8,-38,1.4,1.2
Cc1cc(C)c2c(n1)sc1c(=O)n(Cc3ccccc3Cl)nnc12,20,1.5,31,0.7,0.8
COc1ccccc1CNC(=O)C1CCC(CNc2c(N3CCOCC3)c(=O)c2=O)CC1 (stereo unspecified),8,1.1,-3,1,0.9
CCCCSC(=O)Nc1ccccc1,12,0.9,31,0.7,0.9
O=C(Nc1cccc2cccnc12)c1cccnc1,-112,0.9,46,0.5,2.1*
SMILES,CYP2C9 inhib,PLAP act,CYP2C19 inh,CYP2C19 act,CYP2C9 activ
CCn1c(SCC(=O)O)nnc1C1CCCCC1,9,1,5,0.9,0.9
CSc1nc(N)c2c3c(sc2n1)COC(C(C)C)C3 (stereo unspecified),12,0.8,94*,0.1,0.9
O=C(COC(=O)c1ccc(Sc2ccccc2)c([N+](=O)[O-])c1)NC1CCCc2ccccc21 (stereo unspecified),88*,0.9,-12,1.1,0.1
Fc1ccccc1CSc1nc2ccccc2[nH]1,85*,1,100*,0,0.2
O=C(c1cc2c(s1)-c1ccccc1OC2)N1CCCC1,3,0.8,40,0.6,1
O=C(NC1CCCCCCC1)C1CCCN(S(=O)(=O)c2cnc[nH]2)C1 (stereo unspecified),55*,1.7,87*,0.1,0.5
Cc1ccc(-c2nnc(C)c(N3CCOCC3)n2)cc1,1,1.1,12,0.9,1
O=C(c1ccccc1S(=O)(=O)NCc1ccccc1)N1CCCCC1,48,1,89*,0.1,0.5
Nn1c(CSc2nc3ccccc3o2)nnc1CSc1nc2ccccc2o1,66*,0.8,72*,0.3,0.3
CN1C=CC2=C(C#N)C(N)C(C#N)(C#N)C(c3ccccc3)C2C1 (stereo unspecified),19,0.9,1,1,0.8
Cc1cc(C)nc(-n2nc(C)c(C3(O)C(=O)Nc4ccccc43)c2N)n1 (stereo unspecified),-2,1.2,-18,1.2,1
CC1=C(C(=O)N2CCCCC2)C2(CCC(C)CC2)OC1=O (stereo unspecified),-1,1.1,51*,0.5,1
O=C(C1CC(c2ccc(F)cc2)=NO1)N1CCN(Cc2ccccc2)CC1 (stereo unspecified),17,1.1,22,0.8,0.8
CCC(=O)Nc1ccccc1-c1nnn(CC(=O)N2c3ccccc3CC2C)n1 (stereo unspecified),78*,0.9,45,0.6,0.2
COc1ccccc1-n1c(SCC(=O)N2CCCC2)nc2cccnc21,-6,1.1,-8,1.1,1.1
COc1cc2c(C#N)c(N3CCN(C)CC3)nc(N)c2c(N)n1,23,1.1,-7,1.1,0.8
CCNc1oc(-c2cccc3ccccc23)nc1C#N,15,0.9,30,0.7,0.9
COc1cc2c(cc1OC)CN(C(C)C(=O)Nc1ccc(NC(C)=O)cc1)CC2 (stereo unspecified),31,1.4,18,0.8,0.7
CC(C)N(Cc1nc(-c2ccccc2)no1)C(=O)C(C)(C)C,44,1,52*,0.5,0.6
COCCCn1c2nc3ccccc3nc2c2c(=O)n(Cc3ccccc3Cl)cnc21,1,0.8,23,0.8,1
COc1ccc(S(=O)(=O)NCCC(=O)NCc2ccccc2)cc1,-70,0.9,9,0.9,1.7
COc1ccc(C(=O)NCc2cn3ccsc3n2)cc1OC,-14,1.1,-13,1.1,1.1
COc1ccc(NC(=O)CC2Oc3ccc(C)cc3NC2=O)cc1 (stereo unspecified),5,0.9,-2,1,0.9
c1ccc2c(c1)nc(N1CCOCC1)c1c3ccccc3[nH]c21,15,0.9,15,0.8,0.8
CC1CCCC(NC(=S)Nc2ccc(SC(F)F)cc2)C1C (stereo unspecified),-6,0.9,68*,0.3,1.1
Cc1ccc2nc(SCC(=O)NCc3ccco3)[nH]c2c1,41,1.1,17,0.8,0.6
